Common to all, as to test: PBM; 200 nM protein, PBS
Holding throughout (conditions): dsDNA, one strand shown

Assay [1] concerns the target HESX1 (Homo sapiens, UniProt Q9UBX0 95-180, R165K).
The target of assay [2] is SHOX (Homo sapiens, UniProt O15266 103-189).
Assay [3] addresses ALX4 (Homo sapiens, UniProt Q9H161 200-286, Q225E).
For assay [4], the target named is HESX1 (Homo sapiens, UniProt Q9UBX0 95-180).
In assay [5] the target is MSX2 (Homo sapiens, UniProt P35548 130-214, R199I).
In assay [6] the target is ALX1 (Homo sapiens, UniProt Q15699 118-204, L144V).
The target of assay [7] is ALX3 (Homo sapiens, UniProt O95076 139-225, N203Q).
The target of assay [8] is SHOX (Homo sapiens, UniProt O15266 103-189, R173C).
Assay [9] concerns the target ALX1 (Homo sapiens, UniProt Q15699 118-204, L144R).
The target of assay [10] is ALX3 (Homo sapiens, UniProt O95076 139-225).
The target in assay [11] is PROP1 (Homo sapiens, UniProt O75360 56-141).
The target in assay [12] is HESX1 (Homo sapiens, UniProt Q9UBX0 95-180, R109Q).
Assay [13] concerns the target PROP1 (Homo sapiens, UniProt O75360 56-141, R99H).
The target of assay [14] is ALX3 (Homo sapiens, UniProt O95076 139-225, L168Q).
For assay [15], the target named is HESX1 (Homo sapiens, UniProt Q9UBX0 95-180, P111T).
In assay [16] the target is ALX3 (Homo sapiens, UniProt O95076 139-225, L168V).
In assay [17] the target is PROP1 (Homo sapiens, UniProt O75360 56-141, F88S).
Assay [18] deals with HESX1 (Homo sapiens, UniProt Q9UBX0 95-180, F115L).
Assay [19] has as its target ALX1 (Homo sapiens, UniProt Q15699 118-204).
The target in assay [20] is ALX3 (Homo sapiens, UniProt O95076 139-225, N203S).

We go through 4 sequences from paper PMC11006913.

Chain of ALX1 (Homo sapiens, UniProt Q15699 118-204) (Q15699 118-204): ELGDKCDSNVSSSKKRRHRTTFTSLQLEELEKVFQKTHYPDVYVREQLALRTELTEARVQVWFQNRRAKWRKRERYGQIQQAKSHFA
Chain of PROP1 (Homo sapiens, UniProt O75360 56-141, R99H) (O75360 56-141 R99H): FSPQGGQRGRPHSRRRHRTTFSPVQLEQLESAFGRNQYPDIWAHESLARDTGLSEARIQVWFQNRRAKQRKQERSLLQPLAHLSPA
Chain of HESX1 (Homo sapiens, UniProt Q9UBX0 95-180, P111T) (Q9UBX0 95-180 P111T): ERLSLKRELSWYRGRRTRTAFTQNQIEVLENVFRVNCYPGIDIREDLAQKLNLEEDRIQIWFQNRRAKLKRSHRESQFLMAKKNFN
Chain of HESX1 (Homo sapiens, UniProt Q9UBX0 95-180, R109Q) (Q9UBX0 95-180 R109Q): as the sequence (Q9UBX0 95-180 P111T) above, with R15Q, T17P counted along it
Chain of HESX1 (Homo sapiens, UniProt Q9UBX0 95-180, F115L) (Q9UBX0 95-180 F115L): as the sequence (Q9UBX0 95-180 P111T) above, with T17P, F21L counted along it
Chain of ALX1 (Homo sapiens, UniProt Q15699 118-204, L144R) (Q15699 118-204 L144R): as the sequence (Q15699 118-204) above, with L27R counted along it
Chain of SHOX (Homo sapiens, UniProt O15266 103-189) (O15266 103-189): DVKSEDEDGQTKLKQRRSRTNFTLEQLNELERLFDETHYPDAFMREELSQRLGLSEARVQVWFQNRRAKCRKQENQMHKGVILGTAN
Chain of HESX1 (Homo sapiens, UniProt Q9UBX0 95-180) (Q9UBX0 95-180): as the sequence (Q9UBX0 95-180 P111T) above, with T17P counted along it
Chain of ALX1 (Homo sapiens, UniProt Q15699 118-204, L144V) (Q15699 118-204 L144V): as the sequence (Q15699 118-204) above, with L27V counted along it
Chain of MSX2 (P35548 130-214 R199I): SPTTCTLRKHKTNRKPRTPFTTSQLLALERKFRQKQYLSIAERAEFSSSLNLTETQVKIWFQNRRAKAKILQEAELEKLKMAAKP
Chain of SHOX (Homo sapiens, UniProt O15266 103-189, R173C) (O15266 103-189 R173C): as the sequence (O15266 103-189) above, with R71C counted along it
Chain of HESX1 (Homo sapiens, UniProt Q9UBX0 95-180, R165K) (Q9UBX0 95-180 R165K): as the sequence (Q9UBX0 95-180 P111T) above, with T17P, R71K counted along it
Chain of PROP1 (Homo sapiens, UniProt O75360 56-141) (O75360 56-141): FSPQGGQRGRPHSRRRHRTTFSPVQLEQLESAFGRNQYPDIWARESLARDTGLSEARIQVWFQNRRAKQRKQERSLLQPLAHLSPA
Chain of ALX3 (Homo sapiens, UniProt O95076 139-225, L168Q) (O95076 139-225 L168Q): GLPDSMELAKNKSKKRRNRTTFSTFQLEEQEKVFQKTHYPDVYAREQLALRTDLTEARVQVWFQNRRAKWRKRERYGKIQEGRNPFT
Chain of PROP1 (Homo sapiens, UniProt O75360 56-141, F88S) (O75360 56-141 F88S): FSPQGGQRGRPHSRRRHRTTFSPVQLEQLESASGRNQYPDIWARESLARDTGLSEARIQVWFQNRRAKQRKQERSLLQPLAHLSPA
Chain of ALX3 (Homo sapiens, UniProt O95076 139-225, N203Q) (O95076 139-225 N203Q): as the sequence (O95076 139-225 L168Q) above, with Q30L, N65Q counted along it
Chain of ALX3 (Homo sapiens, UniProt O95076 139-225, N203S) (O95076 139-225 N203S): as the sequence (O95076 139-225 L168Q) above, with Q30L, N65S counted along it
Chain of ALX3 (Homo sapiens, UniProt O95076 139-225, L168V) (O95076 139-225 L168V): as the sequence (O95076 139-225 L168Q) above, with Q30V counted along it
Chain of ALX4 (Q9H161 200-286 Q225E): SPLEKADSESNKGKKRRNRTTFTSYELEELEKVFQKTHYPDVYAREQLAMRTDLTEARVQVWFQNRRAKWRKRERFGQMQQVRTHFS
Chain of ALX3 (Homo sapiens, UniProt O95076 139-225) (O95076 139-225): as the sequence (O95076 139-225 L168Q) above, with Q30L counted along it

As to ATAATTGG, the binding signal in assay [1] was 13.5 upbm affinity estimate (log intensity, higher = more binding, comparable within an allelic series); in assay [2], 12.6 upbm affinity estimate (log intensity, higher = more binding, comparable within an allelic series); in assay [3], 13.7 upbm affinity estimate (log intensity, higher = more binding, comparable within an allelic series); in assay [4] it was 13.4 upbm affinity estimate (log intensity, higher = more binding, comparable within an allelic series); in assay [5] it was 13.1 upbm affinity estimate (log intensity, higher = more binding, comparable within an allelic series); in assay [6], 12 upbm affinity estimate (log intensity, higher = more binding, comparable within an allelic series). Further, the binding signal in assay [7] was 8.37 upbm affinity estimate (log intensity, higher = more binding, comparable within an allelic series); in assay [8] it was 9.98 upbm affinity estimate (log intensity, higher = more binding, comparable within an allelic series); in [9] it was 11.7 upbm affinity estimate (log intensity, higher = more binding, comparable within an allelic series); in assay [10], 12.6 upbm affinity estimate (log intensity, higher = more binding, comparable within an allelic series); in assay [11], 11.7 upbm affinity estimate (log intensity, higher = more binding, comparable within an allelic series); in [12], 10 upbm affinity estimate (log intensity, higher = more binding, comparable within an allelic series). Further, the binding signal in [13] is 12 upbm affinity estimate (log intensity, higher = more binding, comparable within an allelic series); in assay [14] it was 10.9 upbm affinity estimate (log intensity, higher = more binding, comparable within an allelic series); in assay [15], 12.1 upbm affinity estimate (log intensity, higher = more binding, comparable within an allelic series); in assay [16], 10.4 upbm affinity estimate (log intensity, higher = more binding, comparable within an allelic series); in [17], 7.6 upbm affinity estimate (log intensity, higher = more binding, comparable within an allelic series); in assay [18], 8.41 upbm affinity estimate (log intensity, higher = more binding, comparable within an allelic series). In addition, the binding signal is 12.6 upbm affinity estimate (log intensity, higher = more binding, comparable within an allelic series) in [19] and 8.55 upbm affinity estimate (log intensity, higher = more binding, comparable within an allelic series) in assay [20].
As for CCAATTAC, the binding signal was 12.8 upbm affinity estimate (log intensity, higher = more binding, comparable within an allelic series) in [1]; 12.2 upbm affinity estimate (log intensity, higher = more binding, comparable within an allelic series) in assay [2]; 13.1 upbm affinity estimate (log intensity, higher = more binding, comparable within an allelic series) in assay [3]; 12.9 upbm affinity estimate (log intensity, higher = more binding, comparable within an allelic series) in assay [4]; 12.8 upbm affinity estimate (log intensity, higher = more binding, comparable within an allelic series) in assay [5]; 11.8 upbm affinity estimate (log intensity, higher = more binding, comparable within an allelic series) in assay [6]. Moreover, the binding signal in assay [7] was 8.39 upbm affinity estimate (log intensity, higher = more binding, comparable within an allelic series); in [8], 9.4 upbm affinity estimate (log intensity, higher = more binding, comparable within an allelic series); in assay [9], 11.4 upbm affinity estimate (log intensity, higher = more binding, comparable within an allelic series); in assay [10] it was 12.5 upbm affinity estimate (log intensity, higher = more binding, comparable within an allelic series); in assay [11], 11.5 upbm affinity estimate (log intensity, higher = more binding, comparable within an allelic series); in assay [12], 9.36 upbm affinity estimate (log intensity, higher = more binding, comparable within an allelic series). For the same sequence, the binding signal in [13] was 11.7 upbm affinity estimate (log intensity, higher = more binding, comparable within an allelic series); in assay [14] it was 10.6 upbm affinity estimate (log intensity, higher = more binding, comparable within an allelic series); in assay [15] it was 11.3 upbm affinity estimate (log intensity, higher = more binding, comparable within an allelic series); in assay [16], 9.97 upbm affinity estimate (log intensity, higher = more binding, comparable within an allelic series); in assay [17] it was 7.57 upbm affinity estimate (log intensity, higher = more binding, comparable within an allelic series); in assay [18], 7.75 upbm affinity estimate (log intensity, higher = more binding, comparable within an allelic series). Moreover, the binding signal in [19] was 12.5 upbm affinity estimate (log intensity, higher = more binding, comparable within an allelic series); in assay [20] it was 8.51 upbm affinity estimate (log intensity, higher = more binding, comparable within an allelic series).
As for CAATTACG, the binding signal in [1] was 12 upbm affinity estimate (log intensity, higher = more binding, comparable within an allelic series); in assay [2] it was 11.8 upbm affinity estimate (log intensity, higher = more binding, comparable within an allelic series); in [4], 12.1 upbm affinity estimate (log intensity, higher = more binding, comparable within an allelic series); in [5], 12.5 upbm affinity estimate (log intensity, higher = more binding, comparable within an allelic series); in assay [6], 11.2 upbm affinity estimate (log intensity, higher = more binding, comparable within an allelic series); in [8], 9.27 upbm affinity estimate (log intensity, higher = more binding, comparable within an allelic series). Besides, the binding signal in [9] is 10.9 upbm affinity estimate (log intensity, higher = more binding, comparable within an allelic series); in [12], 8.68 upbm affinity estimate (log intensity, higher = more binding, comparable within an allelic series); in assay [13] it was 11 upbm affinity estimate (log intensity, higher = more binding, comparable within an allelic series); in assay [15], 10.6 upbm affinity estimate (log intensity, higher = more binding, comparable within an allelic series); in assay [18], 7.47 upbm affinity estimate (log intensity, higher = more binding, comparable within an allelic series); in assay [19], 12.1 upbm affinity estimate (log intensity, higher = more binding, comparable within an allelic series).
Take GAGGGGGC: the binding signal in assay [1] was 6.47 upbm affinity estimate (log intensity, higher = more binding, comparable within an allelic series); in assay [4], 6.37 upbm affinity estimate (log intensity, higher = more binding, comparable within an allelic series); in [12] it was 6.41 upbm affinity estimate (log intensity, higher = more binding, comparable within an allelic series); in assay [15], 6.44 upbm affinity estimate (log intensity, higher = more binding, comparable within an allelic series); in assay [18], 6.41 upbm affinity estimate (log intensity, higher = more binding, comparable within an allelic series).
